Drawing on PubChem BioAssay (EPA / NIEHS), this text covers outcome and AC50 for 17 compounds.

As a reminder, the AC50 is the concentration at which the activity in the assay is half-maximal.

SMILES strings stand for the structures. Values joined by “and” are separate entries in the source; they are usually repeats but may differ in a detail not shown here. Equal values may be shown once. Active and inactive are the calls of the source. How the source made its calls: active means hit-call score of the fitted dose curve at least 0.9, where 1 is the maximum; inactive means score below 0.9.

Read-out in assay [1]: Interleukin-6 (IL6), IL6 (gene 3569)
In words: BSK_CASM3C_IL6: BioMAP Diversity Plus: CASM3C Assay for Interleukin-6 (IL6) Biomarker Activity for (AID 2283040). The following applies: primary human coronary artery smooth muscle cells; actives raise or lower the signal.

Read-out in assay [2]: Tissue plasminogen activator (tPA), PLAT (gene 5327)
Kind of assay: BSK_BE3C_tPA: BioMAP Diversity Plus: BE3C Assay for Tissue plasminogen activator (tPA) Biomarker Activity (AID 2283041).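 On outcome: tPA level quantified by ELISA one day after compound addition.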 The following applies: primary human bronchial epithelial cells; actives raise or lower the signal. The gist of the method:
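Human primary bronchial epithelial cells were dosed with chemical and tPA biomarker levels measured by ELISA 24 hours later. Activity was fitted bidirectionally against DMSO as negative control and baseline.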

Read-out in assay [3]: Interleukin-8 (IL8), CXCL8 (gene 3576)
Kind of assay: BSK_CASM3C_IL8: BioMAP Diversity Plus: CASM3C Assay for Interleukin-8 (IL8) Biomarker Activity (AID 2283042).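 Further: IL-8 protein level quantified by ELISA.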 The following applies: primary human coronary artery smooth muscle cells; actives raise or lower the signal.

Read-out in assay [4]: Human Leukocyte Antigen - DR isotype (HLADR), HLA-DRA (gene 3122)
Kind of assay: BSK_CASM3C_HLADR: BioMAP Diversity Plus: CASM3C Assay for Human Leukocyte Antigen - DR isotype (HLADR) Biomarker Activity (AID 2283043).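 Further: cell-surface HLA-DR protein level quantified by ELISA.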 The following applies: primary human coronary artery smooth muscle cells; actives raise or lower the signal.

Read-out in assay [5]: Macrophage colony-stimulating factor (MCSF), CSF1 (gene 1435)
Kind of assay: BSK_CASM3C_MCSF: BioMAP Diversity Plus: CASM3C Assay for Macrophage colony-stimulating factor (MCSF) Biomarker Activity (AID 2283044).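 Further: M-CSF protein amount quantified by ELISA after 24 h exposure.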 Conditions: primary human coronary artery smooth muscle cells; actives raise or lower the signal.

Read-out in assay [6]: Low-density lipoprotein receptor (LDLR), LDLR (gene 3949)
Kind of assay: BSK_CASM3C_LDLR: BioMAP Diversity Plus: CASM3C Assay for Low-density lipoprotein receptor (LDLR) Biomarker Activity (AID 2283045).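 Further: LDLR protein level on the cell surface quantified by ELISA.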 Conditions: primary human coronary artery smooth muscle cells; actives raise or lower the signal.

Read-out in assay [7]: Monocyte Chemoattractant Protein-1 (MCP1), CCL2 (gene 6347)
In words: BSK_CASM3C_MCP1: BioMAP Diversity Plus: CASM3C Assay for Monocyte Chemoattractant Protein-1 (MCP1) Biomarker Activity (AID 2283046).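 Further: MCP-1 level quantified by ELISA 24 h after dosing.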 The following applies: primary human coronary artery smooth muscle cells; actives raise or lower the signal.

A short description of assay [8]: BSK_CASM3C_Proliferation: Cell Proliferation Assessment in the BioMAP Diversity Plus: CASM3C Assay (AID 2283047).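 Further: sulforhodamine B total protein stain as relative cell number at 560 nm; sub-confluent cells exposed 48 h before staining; fitted both ways against DMSO so gain or loss of cell number.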 Conditions: primary human coronary artery smooth muscle cells.
Read-out in assay [9]: Monokine induced gamma interferon (MIG), CXCL9 (gene 4283)
In words: BSK_CASM3C_MIG: BioMAP Diversity Plus: CASM3C Assay for Monokine induced gamma interferon (MIG) Biomarker Activity (AID 2283048).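 Further: MIG protein level measured by ELISA.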 Conditions: primary human coronary artery smooth muscle cells; actives raise or lower the signal.

Read-out in assay [10]: serum amyloid A (SAA), SAA1 (gene 6288)
In words: BSK_CASM3C_SAA: BioMAP Diversity Plus: CASM3C Assay for serum amyloid A (SAA) Biomarker Activity (AID 2283049).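 Further: SAA protein level quantified by ELISA.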 The following applies: primary human coronary artery smooth muscle cells; actives raise or lower the signal.

`CC1=CC2C3C=CC(C3)C2C1C` (stereo not given): the result in assay [1], in assay [2], in assay [3], in assay [4], in [5] and in [6] was inactive. For the same compound, the result in assay [7], in [8], in [9] and in assay [10] was inactive.

With `OCCCCC(F)(F)C(F)(F)C(F)(F)C(F)(F)F`, the outcome in assay [1], in assay [2], in assay [3], in assay [4], in assay [5] and in [6] was inactive. Also, the outcome in [7], in assay [8], in assay [9] and in [10] was inactive.

Consider `NS(=O)(=O)C(F)(F)C(F)(F)C(F)(F)C(F)(F)C(F)(F)C(F)(F)F`, for which the result in assay [1], in [3], in assay [4], in [5], in assay [6] and in assay [7] was inactive. In addition, the result in [8], in [9] and in [10] was inactive. Besides, the AC50 in assay [2] was 49 µM (active) and 47.5 µM (active).

With `O=C(O)C(F)(F)C(F)(F)C(F)(F)C(F)(F)C(F)(F)C(F)(F)C(F)F`, the result in assay [1], in [2], in [3], in [4], in assay [5] and in [6] was inactive. The outcome in assay [7], in [8], in [9] and in assay [10] was inactive.

`Cc1ccc(O)c(-n2nc3ccccc3n2)c1`: the result in assay [1], in assay [2], in assay [3], in assay [4], in assay [5] and in assay [6] was inactive. For the same compound, the outcome in assay [7], in assay [8], in assay [9] and in assay [10] was inactive.

`Cc1cc(O)c(C(C)(C)C)cc1C(C)(C)C`: the concentration at half-maximal activity (AC50) was 5.61 µM (active) in assay [1]; 5.21 µM (active) in assay [2]; 8.77 µM (active) in assay [3]; 3.5 µM (active) in [4]; 4.59 µM (active) in assay [5]; 5.37 µM (active) in [6]. Moreover, the AC50 in [7] is 5.83 µM (active); in [8], 3.85 µM (active); in assay [9], 12.5 µM (active); in assay [10] it was 4.22 µM (active).

Take `C=C(C)C(=O)OCC(F)(F)C(F)(F)C(F)(F)C(F)F`: the outcome in assay [1], in assay [2], in assay [3], in [4], in assay [5] and in assay [6] was inactive. Moreover, the outcome in assay [7], in assay [8], in [9] and in assay [10] was inactive.

In the case of `CCN(CC)c1ccc(C=O)c(O)c1`, the result in assay [1], in assay [2], in assay [3], in [4], in assay [5] and in [6] was inactive. In addition, the result in [7], in [8], in assay [9] and in assay [10] was inactive.

`O=C(O)C(F)(F)C(F)(F)C(F)(F)OC(F)(C(F)(F)F)C(F)(F)F`: the result in [1], in [2], in assay [3], in assay [4], in assay [5] and in assay [6] was inactive. In addition, the result in assay [7], in assay [8], in assay [9] and in assay [10] was inactive.

Take `CCOC(=O)CC(=O)C(F)(F)C(F)(F)F`: the outcome in [1], in assay [2], in assay [3], in assay [4], in [5] and in [6] was inactive. For the same compound, the result in [7], in [8], in assay [9] and in assay [10] was inactive.

Regarding `CCOC(C=C(C)CCC=C(C)C)OCC`, the AC50 was 20 µM (active) in [1]; 20 µM (active) in assay [4]; 20 µM (active) in assay [5]; 10.3 µM (active) in [6]; 28.9 µM (active) in [7]; 33.7 µM (active) in assay [8]. For the same compound, the AC50 in assay [9] is 34.4 µM (active). The result in [2], in assay [3] and in [10] was inactive.

As to `O=C(O)CCC(F)(F)C(F)(F)C(F)(F)C(F)(F)C(F)(F)C(F)(F)C(F)(F)F`, the result in assay [1], in assay [2], in assay [3], in [4], in assay [5] and in assay [6] was inactive. Moreover, the outcome in assay [7], in [8], in assay [9] and in [10] was inactive.

In the case of `OCC(O)CC(F)(F)C(F)(F)C(F)(F)C(F)(F)C(F)(F)C(F)(F)C(F)(F)C(F)(F)F` (stereo not given), the result in assay [1], in [2], in [3], in assay [4], in assay [5] and in [6] was inactive. Moreover, the outcome in assay [7], in assay [8], in assay [9] and in [10] was inactive.

Take `CCN=C1C=CC(=C(c2ccc(N(CC)CC)cc2)c2ccc(N(CC)CC)cc2)c2ccccc21`: the result in [1], in assay [3] and in [6] was inactive. Besides, the concentration at half-maximal activity (AC50) in [2] was 1.54 µM (active) and 976 nM (active); in assay [4] it was 4.2 µM (active) and 3.11 µM (active); in assay [5], 5.89 µM (active) and 2.3 µM (active); in assay [7] it was 4.84 µM (active) and 4.54 µM (active); in [8], 1.09 µM (active) and 1.31 µM (active); in assay [9], 5.1 µM (active) and 5.25 µM (active). For the same compound, in [10], the half-maximal activity concentration (AC50) was 371 nM (active) and 1.07 µM (active).

Regarding `CC(C)(C)c1cc(CCC(=O)NCCCCCCNC(=O)CCc2cc(C(C)(C)C)c(O)c(C(C)(C)C)c2)cc(C(C)(C)C)c1O`, the result in [1], in [2], in assay [3], in assay [4], in [5] and in [6] was inactive. In addition, the outcome in assay [8], in [9] and in [10] was inactive. In addition, the AC50 in assay [7] was 0.824 µM (active).

For `O=C(F)C1(F)C(F)(F)C(F)(F)C(F)(F)C(F)(F)C1(F)F`, the result in [1], in assay [2], in [3], in assay [4], in assay [5] and in assay [6] was inactive. The outcome in [7], in assay [8], in assay [9] and in assay [10] was inactive.

Consider `Cc1ccc(S(=O)(=O)C(I)I)cc1`, for which the AC50 in assay [1] is 2.67 µM (active); in [2], 5.4 µM (active); in [3], 3.52 µM (active); in assay [4], 2.61 µM (active); in assay [5] it was 2.17 µM (active); in assay [7], 2.78 µM (active). The AC50 in assay [8] is 1.37 µM (active); in assay [9], 5.05 µM (active); in assay [10], 0.987 µM (active). In addition, in assay [6], the outcome was inactive.
